This passage reports outcome and AC50 results from PubChem BioAssay (EPA / NIEHS).

Where “and” joins values, the source holds several entries; their conditions need not be identical. Equal entries are not always repeated. Results filed as inconclusive are left out. More than one record can exist for a structure, and the calls need not agree. Calls of active or inactive are those of the source. How the source made its calls: active means hit-call score of the fitted dose curve at least 0.9, where 1 is the maximum; inconclusive means response in the unintended direction; inactive means score below 0.9.

In the assay the target is Retinoic acid receptor RXR-alpha (Homo sapiens) (UniProt P19793). In words: OT_NURR1_NURR1RXRa_0480: Odyssey Thera (OT) 8-hour HEK293T Protein Complementation Assay for Nurr1/retinoid X receptor (RXR) (AID 2283385). As to the method: OT_NURR1_NURR1RXRa_0480 is a cell-based assay that uses HEK293T, a human kidney cell line, with measurements taken at 8 hours after chemical dosing in a 384-well plate.OT_NURR1_NURR1RXRa_0480 is one of one assay component(s) measured or calculated from the OT_NURR1_NURR1RXRa_0480 assay. It is designed to make measurements of protein fragment complementation, a form of binding reporter, as detected with fluorescence intensity signals by Protein-fragment Complementation technology.Data from the assay component OT_NURR1_NURR1RXRa_0480 was analyzed into 1 assay endpoint. This assay endpoint, OT_NURR1_NURR1RXRa_0480, was analyzed in the positive analysis fitting direction relative to DMSO as the negative control and baseline of activity. Using a type of binding reporter, measures of receptor for gain-of-signal activity can be used to understand the binding at the pathway-level as they relate to the gene RXRA. Furthermore, this assay endpoint can be referred to as a primary readout, because the performed assay has only produced 1 assay endpoint. To generalize the intended target to other relatable targets, this assay endpoint is annotated to the nuclear receptor intended target family, where the subfamily is non-steroidal.
Retinoic acid receptor RXR-alpha (Homo sapiens), sequence (P19793 whole entry, looked up, the tested form may be a part): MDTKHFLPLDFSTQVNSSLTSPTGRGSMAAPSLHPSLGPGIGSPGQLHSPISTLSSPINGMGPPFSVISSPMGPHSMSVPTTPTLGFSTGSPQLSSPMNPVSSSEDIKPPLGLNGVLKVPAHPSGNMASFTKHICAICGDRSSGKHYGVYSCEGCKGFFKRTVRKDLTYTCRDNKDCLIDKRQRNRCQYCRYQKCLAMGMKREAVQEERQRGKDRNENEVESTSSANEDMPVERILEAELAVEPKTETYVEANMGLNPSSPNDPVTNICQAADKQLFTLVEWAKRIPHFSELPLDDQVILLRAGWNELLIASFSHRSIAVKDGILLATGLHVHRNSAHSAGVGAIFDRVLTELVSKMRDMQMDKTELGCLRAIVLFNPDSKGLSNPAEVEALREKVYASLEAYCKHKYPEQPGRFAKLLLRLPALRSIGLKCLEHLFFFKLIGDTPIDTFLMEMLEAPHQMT
Protein-fragment complementation assay, or PCA, is a method for the identification and quantification of protein-protein interactions. In the PCA, the proteins of interest ("bait" and "prey") are each covalently linked to fragments of a third protein (e.g. DHFR, which acts as a "reporter"). Interaction between the bait and the prey proteins brings the fragments of the reporter protein in close proximity to allow them to form a functional reporter protein whose activity can be measured.
`COP(=O)(OC)OC`: the call was inactive. Usually AC50 stands for the concentration giving half of the maximal activity seen. With `CC(C)(C)CC(C)(C)c1ccc(O)cc1`, the AC50 was 11.3 µM (active) and 11.2 µM (active).

For the compound `COc1ccc(C=O)cc1`, the call was inactive. On the same count and under the same terms, in the case of `C[C@]12CC[C@H](O)CC1=CC[C@@H]1[C@@H]2CC[C@]2(C)C(=O)CC[C@@H]12` it was “inactive”. Still for that read-out and setting: under `CNC(=O)O/N=C/C(C)(C)S(C)=O` (stereo not given) stands “inactive”. For `COP(=O)(OC)O/C(=C\Cl)c1cc(Cl)c(Cl)cc1Cl`, the AC50 is 4.45 µM (active).

For the compound `COc1ccc(C=O)cc1OC`, the outcome was inactive. The same measure, in the same setting: in the case of `CC(C)c1cccc(C(C)C)c1O` it was “inactive”. Consider `CC(C)(C)c1cc(O)ccc1O`, for which the AC50 is 69.5 µM (active) and the outcome was inactive. Regarding `Cc1ccc(N)cc1Cl`, the result was inactive. Consider `Cc1ccccc1C(=O)Nc1cccc(OC(C)C)c1`, for which the call was inactive. On the same count and under the same terms, under `O=C(Cc1ccccc1)c1ccccc1` stands “inactive”.

As to `Cl/C=C/Cl`, the call was inactive. Take `C=CCc1ccc(OC)cc1`: the call was inactive. With `Clc1ccc(C2(Cn3cncn3)CC(Br)CO2)c(Cl)c1` (stereo not given), the call was inactive. As to `O=C(O)C(F)(F)C(F)(F)C(F)(F)C(F)(F)C(F)(F)C(F)(F)F`, the result was inactive.

As to `BrCCBr`, the outcome was inactive.

In the case of `CCCCCCCCc1ccc(O)cc1`, the compound was called inactive.

As for `CCOP(=S)(OCC)Oc1nc(Cl)c(Cl)cc1Cl`, the AC50 was 83.4 µM (active) and 71 µM (active). For the compound `CCC(=O)C(CC(C)N(C)C)(c1ccccc1)c1ccccc1` (stereo not given), the compound was classed as inactive. `O=C(OC1CCCCC1)c1ccccc1C(=O)OC1CCCCC1`: the AC50 was 44.6 µM (active). On to `COP(=S)(OC)Oc1ccc(Sc2ccc(OP(=S)(OC)OC)cc2)cc1`, for which the compound was classed as inactive. On the same count and under the same terms, under `ClC(Cl)=C(Cl)C(Cl)=C(Cl)Cl` stands “inactive”; under `OCc1ccco1`, “inactive”. On to `O=C1C(Cl)=C(Cl)C(=O)c2ccccc21`, for which the AC50 was 11.4 µM (active). On to `CCC[CH2][Sn]([Cl])([Cl])[Cl]`, for which the outcome was inactive. On to `CC(=O)c1cc(C(C)(C)C)cc2c1CCC2(C)C`, for which the AC50 was 74.2 µM (active).

Regarding `O=C(O)C(F)(F)C(F)(F)C(F)(F)C(F)(F)C(F)(F)C(F)(F)C(F)(F)C(F)(F)C(F)(F)C(F)(F)F`, the outcome was inactive. Consider `O=[N+]([O-])c1ccc(O)c([N+](=O)[O-])c1`, for which the call was inactive.

Take `O=C/C=C/c1ccccc1`: the outcome was inactive. Same read-out and setting: in the case of `C[C@]12CCC(=O)C[C@@H]1CC[C@@H]1[C@@H]2CC[C@]2(C)[C@@H](O)CC[C@@H]12` it was “inactive”; in that of `COc1cc(-c2ccc(N)c(OC)c2)ccc1N`, “inactive”. For the compound `O=C(O)C(Cl)(Cl)Cl`, the outcome was inactive.

`Clc1nc(Cl)nc(Cl)n1`: the outcome was inactive. Still for that read-out and setting: under `ClC1(Cl)C2(Cl)C3(Cl)C4(Cl)C(Cl)(Cl)C5(Cl)C3(Cl)C1(Cl)C5(Cl)C24Cl` (stereo not given) stands “inactive”; under `COc1cc(OC)nc(NC(=O)NS(=O)(=O)c2ncccc2C(=O)N(C)C)n1`, “inactive”. The same measure, in the same setting: in the case of `Oc1ccc(-c2ccccc2)cc1` it was “inactive”; in that of `CN(C)N=O`, “inactive”.

Take `CC1(C)CCC(Cc2ccc(Cl)cc2)C1(O)Cn1cncn1` (stereo not given): the result was inactive.
